Among the test systems are HT29 colon; SNB-75 CNS; SNB-19 CNS; U251 CNS; PC-3 prostate; UACC-62 melanoma; LOX IMVI melanoma; SK-MEL-28 melanoma; SK-MEL-2 melanoma; EKVX NSCLC; SN12C renal; UO-31 renal; TK-10 renal; CAKI-1 renal; A498 renal; CCRF-CEM leukemia; MOLT-4 leukemia; SR leukemia; SK-MEL-5 melanoma; ACHN renal.
Common to all, as to test: NCI-60 one-dose screen, 48 h (100 = growth as untreated, 0 = no growth, -100 = all killed)
Details in all cases: 10 µM

Growth data for nine compounds are collected here from PubChem BioAssay (NCI).

About 83,000 compounds went through this panel and 20% of them were active in at least one assay; those are over-represented in the sample as a whole.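 Results are percent growth after 48 hours of single-concentration exposure. 100 means growth as in untreated cells, lower positive values show inhibition; negative values down to -100 show cell death.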 Unmarked numbers belong to inactive results. The source made the active and inactive calls. The calls were made as follows: active = growth percent below 10; inactive = the rest.

On to `Cc1cc(C)c(CCc2cc(C)c(C)cc2C)cc1C`, for which the growth was 100% in the assay with HT29 colon; 98.3% in the assay on SNB-75 CNS; 105% with SNB-19 CNS; 93.9% in the assay with U251 CNS; 106% in the assay with PC-3 prostate; 101% in the assay with UACC-62 melanoma. Besides, the growth was 91.7% in the assay on LOX IMVI melanoma; 108% with SK-MEL-28 melanoma; 109% in the assay on SK-MEL-2 melanoma; 102% in the assay with EKVX NSCLC; 107% in the assay on SN12C renal; 92.2% with UO-31 renal. Besides, the growth in the assay on TK-10 renal is 117%; in the assay on CAKI-1 renal it was 94.1%; in the assay on A498 renal it was 98.7%; with CCRF-CEM leukemia, 93%; in the assay on MOLT-4 leukemia, 90.5%; with SR leukemia, 90.4%.
As for `Cc1cc(O)c(C(C)(C)C)cc1Sc1cc(C(C)(C)C)c(O)cc1C`, the growth was 97.1% in the assay with HT29 colon; 54.2% in the assay on SNB-75 CNS; 81% with SNB-19 CNS; 60% in the assay with U251 CNS; 22.5% in the assay on PC-3 prostate; 33.7% in the assay on SK-MEL-5 melanoma. For the same compound, the growth with UACC-62 melanoma is 16.3%; in the assay with LOX IMVI melanoma, 63.9%; in the assay with SK-MEL-2 melanoma, 72.6%; with EKVX NSCLC, 40.7%; in the assay on SN12C renal it was 58.2%; with UO-31 renal, 37.5%. In addition, the growth with TK-10 renal was 81%; in the assay with ACHN renal, 60.7%; in the assay with CCRF-CEM leukemia it was 18.2%; with MOLT-4 leukemia, 1.49% (active); with SR leukemia, -33.1% (active).
For `O=C(C[n+]1ccccc1)c1ccc2ccccc2c1`, the growth in the assay with HT29 colon was 92%; in the assay with SNB-75 CNS, 75.1%; in the assay on SNB-19 CNS, 99.5%; in the assay with U251 CNS, 95.3%; in the assay with PC-3 prostate, 87.8%; in the assay on SK-MEL-5 melanoma it was 102%. In addition, the growth in the assay with UACC-62 melanoma is 96%; in the assay with LOX IMVI melanoma it was 99.8%; in the assay on SK-MEL-2 melanoma, 112%; in the assay on EKVX NSCLC, 88.2%; with SN12C renal, 93.8%; with UO-31 renal, 74%. Besides, the growth in the assay on TK-10 renal was 102%; with ACHN renal, 102%; with CAKI-1 renal, 96.7%; in the assay with CCRF-CEM leukemia, 95.9%; in the assay with MOLT-4 leukemia, 96%; with SR leukemia, 92.1%.
Regarding `CCN(CC)CCC(CNc1c(C)cnc2cc(Cl)ccc12)c1ccc(Cl)cc1` (stereo not given), the growth is 14.8% in the assay with HT29 colon; 65.3% in the assay with SNB-75 CNS; 68.1% in the assay with SNB-19 CNS; 48.6% in the assay with U251 CNS; 55.9% in the assay with PC-3 prostate; -28.8% (active) in the assay with UACC-62 melanoma. For the same compound, the growth is 33.6% with LOX IMVI melanoma; -88.8% (active) in the assay with SK-MEL-28 melanoma; 92.8% with SK-MEL-2 melanoma; 70.8% in the assay on EKVX NSCLC; 56.7% with SN12C renal; 41.8% with UO-31 renal. The growth in the assay with TK-10 renal is 89.6%; with ACHN renal, 44.8%; in the assay with CAKI-1 renal, 60.1%; in the assay on A498 renal, 19.8%; in the assay on CCRF-CEM leukemia, 42%; with MOLT-4 leukemia, 39.5%. For the same compound, in the assay on SR leukemia, the growth was -10.8% (active).
Regarding `CC(=O)N1N=C(c2ccc(Cl)cc2)CC1c1sc(Cl)nc1Cl` (stereo not given), the growth with HT29 colon was 64.2%; with SNB-75 CNS, 84.3%; in the assay with SNB-19 CNS, 66.9%; in the assay on U251 CNS it was 71.2%; in the assay on PC-3 prostate, 72.8%; in the assay with UACC-62 melanoma it was 83.3%. For the same compound, the growth in the assay on LOX IMVI melanoma is 88.4%; in the assay on SK-MEL-28 melanoma, 94.7%; with SK-MEL-2 melanoma it was 84.9%; with SN12C renal, 69.6%; in the assay with UO-31 renal it was 40.9%; with TK-10 renal, 68.8%. Further, the growth in the assay with ACHN renal was 105%; in the assay on CAKI-1 renal, 75.9%; with A498 renal it was 9.27% (active); in the assay on CCRF-CEM leukemia, 93.4%; with MOLT-4 leukemia, 77.6%; in the assay with SR leukemia, 58.5%.
For the compound `O=C(Nc1cccc(-n2cc(-c3ccncc3)c(-c3ccc(O)c(Cl)c3)n2)c1)c1ccc(N2CCOCC2)c(C(F)(F)F)c1`, the growth with HT29 colon is 12.4%; in the assay with SNB-75 CNS, 33.5%; with SNB-19 CNS, 67.9%; in the assay with U251 CNS it was -13% (active); in the assay on PC-3 prostate, 24.4%; with UACC-62 melanoma, 43.3%. Further, the growth is 21.1% with LOX IMVI melanoma; 49.7% in the assay with SK-MEL-28 melanoma; 57.5% in the assay on SN12C renal; 13.1% with UO-31 renal; 73.4% in the assay with TK-10 renal; 29.3% in the assay on ACHN renal. Further, the growth in the assay on CAKI-1 renal is 26.5%; in the assay with A498 renal it was 71.7%; in the assay with CCRF-CEM leukemia, 20.2%; with MOLT-4 leukemia it was 40.2%; in the assay on SR leukemia it was 18%.
In the case of `COc1cc(C(=O)/C=C/c2cc(-c3cc(OC)c(OC)c(OC)c3)n[nH]2)cc(OC)c1OC`, the growth is -47.5% (active) in the assay with HT29 colon; 54.9% in the assay on SNB-75 CNS; 55.4% in the assay with SNB-19 CNS; -57.9% (active) in the assay with U251 CNS; 12.9% with PC-3 prostate; 51% with UACC-62 melanoma. Further, the growth was -62.7% (active) in the assay with LOX IMVI melanoma; -59.5% (active) in the assay with SK-MEL-28 melanoma; 4.38% (active) in the assay on SK-MEL-2 melanoma; 2.09% (active) with SN12C renal; -77.2% (active) with UO-31 renal; -25.8% (active) in the assay on ACHN renal. The growth with CAKI-1 renal was 8.9% (active); with A498 renal it was 29.2%; in the assay on CCRF-CEM leukemia, -23.8% (active); in the assay with MOLT-4 leukemia it was 7.64% (active); in the assay on SR leukemia, -7.98% (active).
With `COc1cc(Cc2cc(-c3ccc(Cl)cc3)n[nH]c2=O)ccc1O`, the growth in the assay on HT29 colon is 110%; in the assay with SNB-75 CNS, 70.8%; in the assay with SNB-19 CNS, 86.2%; with U251 CNS, 108%; in the assay on PC-3 prostate, 105%; in the assay with UACC-62 melanoma, 96.4%. The growth in the assay with LOX IMVI melanoma was 115%; in the assay with SK-MEL-28 melanoma it was 122%; in the assay on SK-MEL-2 melanoma, 117%; in the assay on EKVX NSCLC, -26% (active); in the assay with SN12C renal, 98%; in the assay with UO-31 renal it was 83.9%. The growth in the assay with TK-10 renal is 157%; with ACHN renal, 109%; in the assay on CAKI-1 renal it was 132%; in the assay with A498 renal it was 104%; in the assay with MOLT-4 leukemia it was -59.9% (active); in the assay on SR leukemia, -35.7% (active).
`CCN(CCCCCCCCCCN1CC(=O)N(CCCCCCCCCCN(CC)Cc2ccccc2OC)CC1=O)Cc1ccccc1OC`: the growth in the assay with HT29 colon is -57.8% (active); with SNB-75 CNS, -15.7% (active); in the assay with SNB-19 CNS, -20% (active); with U251 CNS, -71.1% (active); in the assay with PC-3 prostate it was -40.9% (active); with SK-MEL-5 melanoma, -100% (active). The growth with UACC-62 melanoma is -80.5% (active); with LOX IMVI melanoma it was -86.6% (active); in the assay with SK-MEL-2 melanoma, -60.6% (active); in the assay on EKVX NSCLC, -0.258% (active); with SN12C renal, 9.4% (active); with UO-31 renal it was -74.8% (active). Moreover, the growth is 10.1% in the assay with TK-10 renal; 3.48% (active) in the assay with ACHN renal; -12.8% (active) in the assay on CAKI-1 renal; -25.5% (active) with CCRF-CEM leukemia; -32.7% (active) in the assay on MOLT-4 leukemia; -61.3% (active) in the assay with SR leukemia.
